Hit rate of the full screen: of about 320,000 compounds, about 22,000 (6.9%) were called active. Another 27% or so got no clear call; they are omitted. This excerpt belongs to a sample that is enriched for actives. Unmarked numbers belong to inactive results. The call rests on the fitted dose curve; in most records, active means well fitted inhibition curve with a large enough effect; inconclusive means small, poorly fitted or top-dose-only effect, or another doubt; inactive means no such curve, though single readings can be large or run the other way.
On the % scale 0 is the no-effect control and ±100 the full control effect; potency means the concentration at half of the fitted maximal effect.

This experiment in a line: Primary qHTS for delayed death inhibitors of the malarial parasite plastid, 96 hour incubation. The settings on record: P. falciparum luciferase reporter growth; series mostly up to 28.7 µM; activity change, negative = inhibition: at the top concentration. In short, it runs like this: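 Parasite growth measured via integrated firefly luciferase reporter in P. falciparum. Infected erythrocytes at 2% hematocrit, 0.05% parasitemia final were treated 96 hours at 37 C under 5% CO2, and luminescence was read.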
On the technique in general: In qHTS, concentration-response curves come from the screen itself.
As to `CCC(CC)C(=O)Nc1c2c(nn1-c1ccc(C)cc1)CS(=O)(=O)C2`, the “activity change, negative = inhibition” value was -17.7%.

On to `COc1ccc(NS(=O)(=O)c2ccc(N3CCN(CCO)CC3)c([N+](=O)[O-])c2)cc1`, for which the “activity change, negative = inhibition” value is -11.6%.

Turning to `COc1ccc(NS(=O)(=O)c2cccc(C(=O)NCCc3ccc(S(N)(=O)=O)cc3)c2)cc1`, the “activity change, negative = inhibition” value is -29.3%.

Turning to `CC(=O)N1CCN(CC(c2ccccc2)c2ccccc2)CC1`, the “activity change, negative = inhibition” value is 0%.

Consider `COCCNC(=O)C(c1ccc(C)cc1)N(C(=O)CCC(=O)Nc1ccccn1)c1cccc(C)c1` (stereo unspecified), for which the “activity change, negative = inhibition” value is 7.39%.

In the case of `FC(F)(F)c1nc2ccccc2nc1N/N=C/c1ccc(Cl)cc1`, the “activity change, negative = inhibition” value is 37.3%.

As to `COc1ccccc1CCNC(=O)c1c(C)nn(CC(C)C)c1Cl`, the “activity change, negative = inhibition” value is 2.72%.

Consider `CN(C)C(=O)c1ccc(NC(=O)COC(=O)c2cc3c(s2)CCCCC3)cc1`, for which the “activity change, negative = inhibition” value was -11.1%.

As to `Cn1c(=O)[nH]c(=O)c2c1nc(N(CCO)Cc1ccccc1)n2Cc1ccccc1Cl`, the “activity change, negative = inhibition” value is 14.3%.

In the case of `O=C(NCCSCc1ccccc1)c1ccc(Cl)c(S(=O)(=O)N2CCOCC2)c1`, the Potency is 11.7 µM (active).

`Cc1cc(F)ccc1N1CCC(N2CCN(C)C(CCO)C2)CC1` (stereo unspecified): the “activity change, negative = inhibition” value was 0%.

Take `Cc1ccc(C2=NN(C(=O)CSc3nc(N)cc(N)n3)C(c3ccco3)C2)cc1` (stereo unspecified): the “activity change, negative = inhibition” value is -26.7%.

As to `Cn1c(=O)c2c(n(Cc3ccccc3)c1=O)NC(=O)C2CC(=O)N1CCc2ccccc2C1` (stereo unspecified), the Potency is 11.7 µM (active).

For `Oc1cccc(C2c3[nH]c4ccccc4c3CCN2Cc2cnn(-c3ccccc3)c2)c1` (stereo unspecified), the “activity change, negative = inhibition” value was 2.75%.

Turning to `Cc1nn(C(C)(C)C)c(OC(=O)CC(C)C)c1S(=O)(=O)c1ccccc1`, the Potency is 9.28 µM (active).

Take `CCOc1ccccc1C1CC(c2ccccc2)Nc2nc(N)nn21` (stereo unspecified): the “activity change, negative = inhibition” value was 3.66%.

With `CCOC(=O)C1=C(C)NC(=S)NC1c1cccs1` (stereo unspecified), the “activity change, negative = inhibition” value is 16.8%.

As to `Cc1cc(-c2csc(N)n2)c(C)n1Cc1ccccc1`, the “activity change, negative = inhibition” value is -16.6%.

With `CC(=O)Nc1ccc(NC(=O)C(C)OC(=O)C2CC(=O)N(CCc3ccccc3)C2)cc1` (stereo unspecified), the “activity change, negative = inhibition” value is 0.835%.

As to `CC(=O)C[C@@H](O)CC(=O)[C@H]1OC(=O)CCCCCCc2ccccc21`, the “activity change, negative = inhibition” value was 33.7%.

For the compound `COCC(C)OC(=O)c1c(N)n(CCCN2CCOCC2)c2nc3ccccc3nc12` (stereo unspecified), the “activity change, negative = inhibition” value was -41.3%.

For the compound `CC(Sc1nn(-c2ccc(Cl)cc2)c(=S)s1)C(=O)NCC1CCCO1` (stereo unspecified), the “activity change, negative = inhibition” value was 4.28%.

Consider `COC(=O)CN1C(=O)C(C)(C)Oc2ccc(C(=O)Nc3cccc(OC)c3)cc21`, for which the “activity change, negative = inhibition” value is 7.01%.

Take `CN(Cc1cccc2ncccc12)C(=O)CC1C(=O)NCCN1Cc1ccc(F)cc1` (stereo unspecified): the Potency is 13.1 µM (active).

Turning to `O=C(CCS(=O)(=O)c1ccccc1)NC1CCCC1`, the “activity change, negative = inhibition” value was 8.16%.

With `N/C(=N\OC(=O)/C=C/c1ccccc1)c1ccc(Br)cc1`, the “activity change, negative = inhibition” value was 4.24%.

`Cc1ccc2c(c1)N(CC(=O)N1CCC(C)CC1)C(=O)c1cccnc1O2`: the “activity change, negative = inhibition” value was 3.29%.

For `O=S(=O)(NC1CC2CCC1C2)c1ccc(Cl)cc1` (stereo unspecified), the “activity change, negative = inhibition” value is -11.6%.

`CSCCC(NC(=O)c1ccc(Cl)cc1Cl)C(=O)NNC(=O)c1csc(N2CCOCC2)n1` (stereo unspecified): the “activity change, negative = inhibition” value was 50.2%.

For `Cc1nc2ccccc2n1CC(O)c1ccccc1` (stereo unspecified), the “activity change, negative = inhibition” value is 2.16%.

With `NC(N)=N/N=C/c1ccc(Cl)c([N+](=O)[O-])c1`, the Potency was 11.7 µM (active).

`CC(=O)Nc1cccc(NC(=O)CSc2nccn2Cc2ccc(F)cc2)c1`: the “activity change, negative = inhibition” value is 0%.

Turning to `CCC(CC)C(=O)Nc1cccc(C(=O)N2CCCC2)c1`, the Potency was 8.28 µM (active).

`Cc1ccc(NC(=O)CN2C(=O)NC(C)(c3ccc(Cl)cc3)C2=O)c(Br)c1` (stereo unspecified): the “activity change, negative = inhibition” value is 9.53%.

On to `CCCN(CCC)S(=O)(=O)c1ccc(C(=O)NNC(=O)c2cc(OC)c(OC)c(OC)c2)cc1`, for which the “activity change, negative = inhibition” value was -3.24%.

`CN(NS(=O)(=O)c1cccs1)c1ncc(C(F)(F)F)cc1Cl`: the “activity change, negative = inhibition” value is 35%.

In the case of `O=C(O)c1cccc(N=NN2CCCCCC2)c1`, the “activity change, negative = inhibition” value was 49.7%.

Regarding `CSc1ccc(S(=O)(=O)NCC(=O)OCC(=O)NC2(C#N)CCCCC2)cc1[N+](=O)[O-]`, the “activity change, negative = inhibition” value is 26.1%.

As to `COc1cccc(CN(C)CC(O)COC(c2ccccc2)c2ccccc2C)c1` (stereo unspecified), the Potency was 5.86 µM (active).

Consider `Cc1ccc(OCCNC(=O)CNC(=O)c2ccc(C)c(C)c2)cc1`, for which the “activity change, negative = inhibition” value was 15.4%.

Regarding `Cc1cc(OCCCCOc2ccc(C#N)cc2)ccc1[N+](=O)[O-]`, the “activity change, negative = inhibition” value is 12.6%.

In the case of `CCOC(=O)c1c(NC(=O)/C=C/c2ccco2)sc(C)c1C`, the Potency was 2.33 µM (active).

In the case of `COc1ccccc1/C=C/C=N/NC(=O)CN1CCN(Cc2ccccc2)CC1`, the “activity change, negative = inhibition” value is -12.1%.

As for `C#C[C@]1(O)CC[C@H]2[C@@H]3CCC4=CC(=O)CC[C@@H]4[C@H]3CC[C@@]21CC`, the Potency is 7.57 µM (active).

Turning to `C(=C\c1ccccc1)/CSc1nnc(-c2cccnc2)n1Cc1ccco1`, the Potency is 10.4 µM (active).

With `COc1ccc(-c2oc3ncn(Cc4ccco4)c(=N)c3c2-c2ccc(OC)cc2)cc1`, the Potency was 6.57 µM (active).

In the case of `CC(=O)N1CCN(C(=O)c2cc(-c3ccc(C)o3)nc3ccccc23)CC1`, the “activity change, negative = inhibition” value is 0%.

Turning to `CN(CC(=O)NCCc1ccccn1)S(=O)(=O)c1ccc(Cl)cc1`, the “activity change, negative = inhibition” value is 10%.

For the compound `Cc1cccc(N(C(=O)c2csnn2)C(C(=O)NCc2ccccc2)c2ccncc2)c1` (stereo unspecified), the “activity change, negative = inhibition” value was -0.692%.

Take `O=C(CCCN1C(=O)/C(=C/c2ccccc2)SC1=S)Nc1ccc(O)cc1`: the activity change, negative = inhibition was -3.08% [at 5.75 µM].

Regarding `COc1ccc(/C=C/C(=O)Nc2ccc3c(c2)OCCO3)cc1OC`, the “activity change, negative = inhibition” value was -3.91%.

Turning to `O=C(OCc1ccccc1)c1ccc(O)cc1`, the “activity change, negative = inhibition” value is 17.2%.

Regarding `O=C(NCCc1ccccc1)c1ccc2c(c1)N(Cc1ccccc1)CCS2`, the “activity change, negative = inhibition” value is 22.6%.

For `CCN(CC)C(=O)C(=O)c1cn(CC(=O)NCc2ccc3c(c2)OCO3)c2ccccc12`, the “activity change, negative = inhibition” value is 30.1%.

With `CS(=O)(=O)Nc1ccccc1N=C(c1ccccc1)c1ccccc1`, the “activity change, negative = inhibition” value is 3.7%.

As to `COc1ccc(/C=C2\SC(=S)N(CCC(=O)Nc3cccc(C(=O)O)c3)C2=O)cc1OC`, the “activity change, negative = inhibition” value was -1.21%.

Take `O=C(c1cccs1)N1CCN(Cc2ccc3c(c2)OCO3)CC1`: the “activity change, negative = inhibition” value is -18.2%.

In the case of `CC(C)c1cc(C(=O)N/N=C/C(Br)=C/c2ccccc2)n[nH]1`, the Potency is 3.29 µM (active).

Take `CN(C(=O)COC(=O)CCCc1c[nH]c2ccccc12)c1c(N)n(Cc2ccccc2)c(=O)[nH]c1=O`: the “activity change, negative = inhibition” value is 2.5%.

Take `O=C(CNS(=O)(=O)c1ccc2ccccc2c1)Nc1ccc(F)c(F)c1F`: the “activity change, negative = inhibition” value was 12.1%.

Take `COc1ccc(C(=O)N/N=C(\C)CC(=O)Nc2ccc(Cl)cn2)cc1`: the “activity change, negative = inhibition” value is 34.4%.
